Consider 21 compounds from PubChem BioAssay (NCI).

Compounds without any hit were thinned out: in the full panel of roughly 79,000, 15% have a hit. Values without a mark were called inactive. Active and inactive are the calls of the source. Cut-off read from the data, not from the text of the source: active = growth inhibition above about 70%; inactive = the rest.

Test [1] is described as follows: NCI Yeast Anticancer Drug Screen. Data for the rad50 strain (AID 155).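 Note: 0% = growth of vehicle-only cultures of the same strain.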 The note with it: S. cerevisiae rad50 strain growth inhibition; at 50.0 µM; active compounds read high. The method, boiled down: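 Growth of the mutant yeast was measured after compound exposure and referenced to vehicle-treated cultures.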
The nature of test [2]: NCI Yeast Anticancer Drug Screen. Data for the mec2-1 strain (AID 157). The note with it: S. cerevisiae mec2-1 strain, at 50.0 µM, active compounds read high. The essentials:
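mec2-1 yeast strain, carrying an alteration in DNA damage repair or cell cycle control, was exposed to compounds; growth inhibition was measured relative to vehicle-treated controls.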

Test [3] can be described thus: NCI Yeast Anticancer Drug Screen. Data for the sgs1 mgt1 strain (AID 161).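 Note: 0% = growth of cultures given vehicle only.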 The note with it: S. cerevisiae sgs1 mgt1 strain, at 50.0 µM, active compounds read high. The essentials: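 Percent growth inhibition was derived by comparing compound-exposed mutant yeast with vehicle-exposed cultures. The strain carries alterations in DNA damage repair.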
Test [4] can be described thus: NCI Yeast Anticancer Drug Screen. Data for the cln2 rad14 strain (AID 165).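 Note: 0% = growth equal to vehicle treated cultures.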 The note with it: S. cerevisiae cln2 rad14 strain, at 50.0 µM, active compounds read high. The essentials:
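Yeast carrying cln2 and rad14 alterations (cell cycle control and DNA damage repair) were exposed to compounds. Growth inhibition was measured against vehicle-treated controls.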

Test [5] is described as follows: NCI Yeast Anticancer Drug Screen. Data for the bub3 strain (AID 167). The settings on record: S. cerevisiae bub3 mutant strain, at 50.0 µM, active compounds read high. The method, boiled down:
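Whole-cell yeast assay. The mutant strain was incubated with compounds, and growth inhibition was determined by comparison with vehicle-treated cells.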

The nature of test [6]: NCI Yeast Anticancer Drug Screen. Data for the mlh1 rad18 strain (AID 175). The note with it: S. cerevisiae mlh1 rad18 strain growth inhibition; at 50.0 µM; active compounds read high. The essentials:
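Growth inhibition of the yeast strain was measured after compound exposure and expressed relative to vehicle-treated controls. The strain carries defined defects in DNA damage repair.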

Turning to `CCCCCCNC(=O)CCC(NC(=O)c1ccc(N(C)Cc2cnc3nc(N)nc(N)c3n2)cc1)C(=O)NCCCCCC` (stereo unspecified), the growth inhibition is 18.2% in test [1]; 17.1% in test [2]; 19.1% in test [3]; 19.9% in test [4]; 25.4% in test [5]; 28.2% in test [6].
For the compound `CC(=O)OCc1ccc2ccccc2c1`, the growth inhibition in test [1] is -9.35%; in test [2] it was -29.7%; in test [3] it was -10.8%; in test [4], -3.2%; in test [5] it was -7.65%; in test [6], -14.7%.
As to `COc1ccc(/C(N=Nc2ccccc2)=N/N=C(N)N)cc1`, the growth inhibition in test [1] is 24.3%; in test [2], 6.35%; in test [3], 12.1%; in test [4], -2.6%; in test [5] it was 36.9%; in test [6], 8.2%.
Turning to `O=C(Nc1cccc2ccccc12)OCCBr`, the growth inhibition in test [1] is 6.85%; in test [2], -9.95%; in test [3] it was 3.25%; in test [4], 7%; in test [5], -10.2%; in test [6], -7.4%.
As for `O=C(NCCN1CCNCC1)c1ccc(Cl)cc1`, the growth inhibition in test [1] was 26.9%; in test [2] it was 40%; in test [3], 30.8%; in test [4], 63%; in test [5], 33.6%; in test [6] it was 40.2%.
In the case of `O=C(NC1c2ccccc2CCc2ccccc21)C(F)(F)F`, the growth inhibition is 27.7% in test [1]; -7.75% in test [2]; 14.5% in test [3]; 3.05% in test [4]; 15.3% in test [5]; 22.6% in test [6].
For `O=C(O)C(CSC(c1ccccc1)(c1ccccc1)c1ccccc1)NSc1ccccc1[N+](=O)[O-]` (stereo unspecified), the growth inhibition is 96.2% (active) in test [1]; 97.2% (active) in test [2]; 97.7% (active) in test [3]; 96.5% (active) in test [4]; 95.6% (active) in test [5]; 97.8% (active) in test [6].
In the case of `CC1(c2cccc3c2C2(O)C=CC4(CCC32)OCCO4)OCCO1` (stereo unspecified), the growth inhibition in test [1] is -59.4%; in test [2], -41.2%; in test [3], -55.8%; in test [4], -27.6%; in test [5], -61.1%; in test [6] it was -26%.
Consider `Nc1cccc(N)n1.[Cu+2]`, for which the growth inhibition in test [1] was -20.1%; in test [2], -12.1%; in test [3], -13.8%; in test [4], -13.2%; in test [5], -15%; in test [6], -14.2%.
As to `CC1(C)CC(N2CCN(C3CC(C)(C)NC(C)(C)C3)CC2)CC(C)(C)N1`, the growth inhibition is -12.7% in test [1]; -19.6% in test [2]; -18.8% in test [3]; -8.3% in test [4]; -14.2% in test [5]; -29.6% in test [6].
`CCN(CC)CC(O)CO` (stereo unspecified): the growth inhibition in test [1] is -4.55%; in test [2] it was -16.6%; in test [3], -17.1%; in test [4], 5.9%; in test [5], 2%; in test [6] it was 1.35%.
For the compound `Nc1ccc2cc(S(=O)(=O)O)ccc2c1`, the growth inhibition in test [1] was 3.95%; in test [2] it was 14.9%; in test [3], -21.1%; in test [4], -3.95%; in test [5] it was 0.95%; in test [6], -6.05%.
With `CC1C2CC(C(S(=O)(=O)O)C2=O)C1(C)C` (stereo unspecified), the growth inhibition in test [1] is 9.25%; in test [2] it was -7%; in test [3], -32.5%; in test [4], 6.45%; in test [5], -36.8%; in test [6] it was -29.3%.
Turning to `OCC(O)C(O)C(O)CN=Cc1ccccc1O` (stereo unspecified), the growth inhibition in test [1] is -7.45%; in test [2], -2.25%; in test [3] it was 10.4%; in test [4] it was -7.8%; in test [5] it was -1.15%; in test [6] it was 12.3%.
Take `O=C1COCC(=O)N1`: the growth inhibition in test [1] was 7.35%; in test [2] it was -22%; in test [3] it was 8.85%; in test [4], -1.95%; in test [5] it was 0.05%; in test [6], -0.2%.
Take `O=C1O[C@@H](c2ccc3c(c2)OCO3)C2C(=O)O[C@@H](c3ccc4c(c3)OCO4)C12` (stereo partly specified): the growth inhibition was 13.5% in test [1]; 8.95% in test [2]; -8.15% in test [3]; 19.4% in test [4]; 2.6% in test [5]; 21.7% in test [6].
Take `C=C(C)COc1ccc(/C=C/C(=O)OCC)cc1`: the growth inhibition in test [1] was 9.8%; in test [2], -4%; in test [3], 4.5%; in test [4] it was 1.2%; in test [5], -6.25%; in test [6] it was -12.4%.
With `CC(=O)N1CC(C)(C)c2c1cc(C)c(O)c2C`, the growth inhibition is 1.85% in test [1]; -47.9% in test [2]; -8.4% in test [3]; -7.8% in test [4]; 5.15% in test [5]; -1.8% in test [6].
For `CCCCC(CCCC)c1ccccn1`, the growth inhibition in test [1] was -15.1%; in test [2], -10.9%; in test [3], 8.15%; in test [4], -18.2%; in test [5], 8.85%; in test [6], -14.4%.
For `CC(C)N=C(c1ccccc1)N(O)c1ccccc1`, the growth inhibition is -0.4% in test [1]; 3.15% in test [2]; -0.75% in test [3]; -10.3% in test [4]; 4.2% in test [5]; 5.05% in test [6].
On to `CC(C)(N)C(=O)O`, for which the growth inhibition in test [1] is 1.2%; in test [2] it was 24.5%; in test [3], 24.6%; in test [4] it was -10.9%; in test [5] it was -12.1%; in test [6] it was -6.85%.
